In PubChem BioAssay:
Activity calls are given as the source filed them. Unless noted, the rule behind the calls is not given here.

Tests used:
[1] = system: Wnt5a (protein binding on small-molecule microarray); experiment: Wnt5a binders on small-molecule microarray, primary screen, biophysical, 635/667 nm fluorescence (AID 1142); conditions: 635 nm fluorescence, higher = more signal;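 note: fluorescence read at 667 nm with signal to noise per printed feature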
[2] = cell viability in Huh7 cells, primary screen, cytotoxicity control for HCV replication inhibitor project, CellTiter-Glo luminescence, basal, 48 h (AID 1143); conditions: Huh7 HCV replicon, higher = more signal, called active from +8 up or from −8 down;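 note: Huh7 hepatoma cells carrying a hepatitis C replication reporter with no stimulus; test concentration not given here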
[3] = P. aeruginosa biofilm formation inhibitors, primary screen, PAO1 strain, BacTiter-Glo luminescence, LB-PBS (AID 1144); conditions: 12 h, higher = more signal
[4] = CREB reporter modulators without forskolin, primary screen, cell-based, PC12, CRE-LacZ reporter, unstimulated (AID 1145); conditions: no forskolin, luminescence, 4.5 h, higher = more signal, called active from +8 up or from −8 down
[5] = CREB reporter modulators under forskolin, primary screen, cell-based, PC12, CRE-LacZ reporter, forskolin-stimulated (AID 1146); conditions: luminescence, 4.5 h, higher = more signal, called active from +8 up or from −8 down;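 note: PC12 cells with 6xCRE LacZ reporter stimulated by forskolin 10 µM; beta-galactosidase reporter signal reflecting CREB driven transcription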
[6] = molecular target: Streptavidin (Streptomyces avidinii) (UniProt P22629); experiment: streptavidin binders on small-molecule microarray, primary screen, artefact control for SMM compound annotation, biophysical, 635/667 nm fluorescence (AID 1147); conditions: streptavidin binding, higher = more signal;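 note: signal reflects streptavidin binding to arrayed compounds as a control protein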
[7] = small-molecule binders of probe aInhba, primary screen, biochemical, small-molecule microarray, 635/667 nm fluorescence (AID 1148); conditions: higher = more signal;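 note: score merges 667nm spot fluorescence with signal-to-noise for antibody binding to printed compounds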
[8] = molecular target: Torsin-1A (Homo sapiens) (UniProt O14656); experiment: torsin A binders from cell lysate, primary screen, small-molecule microarray, wild-type, 635/667 nm (AID 1149); conditions: COS7 hTOR1A-WT lysate, 635 nm fluorescence, higher = more signal
[9] = molecular target: Torsin-1A (Homo sapiens) (UniProt O14656); experiment: small-molecule binders of mutant TOR1A in lysate, primary screen, cell lysate, small-molecule microarray, COS7 lysate, 635/667 nm fluorescence (AID 1150); conditions: COS7 hTOR1A mutant lysate, 635 nm fluorescence, higher = more signal;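 note: score pools 667 nm emission and signal to noise measuring lysate protein binding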
[10] = system: Sonic hedgehog protein (Shh); experiment: small-molecule binders of Shh protein, primary screen, biochemical, small-molecule microarray, 635/667 nm fluorescence (AID 1151); conditions: small-molecule microarray binding, 635 nm fluorescence; higher = more signal;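 note: Shh protein binding to compounds spotted on small-molecule microarray slides; score combines spot fluorescence intensity with signal-to-noise across triplicate slides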
[11] = E. coli DRC41 culture turbidity changes, primary screen, E. coli filamentation inducer project, strain DRC41, OD650, 48 h (AID 1152);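 note: E. coli MC1000 strain DRC41 lacking acrAB efflux pump and sulA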; conditions: E. coli DRC41 (acrAB sulA), higher = more signal, called active from +8 up or from −8 down
[12] = small-molecule binders of probe aLefty1, primary screen, biochemical, small-molecule microarray, 635/667 nm fluorescence (AID 1153); conditions: higher = more signal;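 note: score merges spot fluorescence with signal-to-noise ratio from the scanned slide images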
[13] = PSAC antagonists in infected red cells, primary screen, cell-based, P. falciparum Indochina, OD700, 1 h (AID 1154); conditions: P. falciparum Indochina infected RBC osmotic lysis, higher = more signal, called active from +8 up or from −8 down
[14] = PSAC antagonists in infected red cells, primary screen, cell-based, P. falciparum Indochina, OD700, 2 h (AID 1155);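 note: lysis reports solute entry through the parasite surface anion channel PSAC; channel blockers reduce lysis of infected cells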; conditions: P. falciparum Indochina infected erythrocytes, osmotic lysis OD700; higher = more signal, called active from +8 up or from −8 down
[15] = osmotic lysis modulators in infected erythrocytes, primary screen, PSAC antagonist project, cell-based, P. falciparum Indochina, OD700, 3 h (AID 1156); conditions: higher = more signal, called active from +8 up or from −8 down
[16] = PSAC antagonists in infected red cells, primary screen, cell-based, P. falciparum Indochina, OD700, 18 h (AID 1157); conditions: P. falciparum Indochina infected erythrocytes, osmotic lysis OD700, 18 h; higher = more signal, called active from +8 up or from −8 down
[17] = modulators of S6 phosphorylation in cells, primary screen, cell-based, A549, cytoblot, luminescence, serum-stimulated (AID 1158); conditions: A549 phospho-S6 cytoblot, 5 h, higher = more signal;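 note: serum-stimulated A549 lung adenocarcinoma cells; signal is phosphorylated S6 detected by cytoblot immunostaining with HRP secondary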
[18] = molecular target: NADPH oxidase 2 (Homo sapiens) (UniProt P04839); experiment: NOX2-dependent H2O2 signal modulators, primary screen, NOX inhibitor project, cell-based, HEK293-NOX2, PMA-stimulated, Amplex Red fluorescence (AID 1159); conditions: 45 min, higher = more signal, called active from +8 up or from −8 down; note: test concentration not given here
[19] = molecular target: NADPH oxidase 4 (Homo sapiens) (UniProt Q9NPH5); experiment: NOX4-dependent H2O2 signal modulators, primary screen, NOX inhibitor project, cell-based, HEK293-NOX4, tetracycline-induced, Amplex Red fluorescence (AID 1160); conditions: 45 min, higher = more signal, called active from +8 up or from −8 down
[20] = molecular target: NADPH oxidase 5 (Homo sapiens) (UniProt Q96PH1); experiment: NOX5-dependent H2O2 signal modulators, primary screen, NOX inhibitor project, cell-based, HEK293-NOX5, Amplex Red fluorescence (AID 1161); conditions: HEK293-NOX5, ionomycin, 45 min, higher = more signal
Sequence of NADPH oxidase 5 (Homo sapiens) (Q96PH1 whole entry, looked up): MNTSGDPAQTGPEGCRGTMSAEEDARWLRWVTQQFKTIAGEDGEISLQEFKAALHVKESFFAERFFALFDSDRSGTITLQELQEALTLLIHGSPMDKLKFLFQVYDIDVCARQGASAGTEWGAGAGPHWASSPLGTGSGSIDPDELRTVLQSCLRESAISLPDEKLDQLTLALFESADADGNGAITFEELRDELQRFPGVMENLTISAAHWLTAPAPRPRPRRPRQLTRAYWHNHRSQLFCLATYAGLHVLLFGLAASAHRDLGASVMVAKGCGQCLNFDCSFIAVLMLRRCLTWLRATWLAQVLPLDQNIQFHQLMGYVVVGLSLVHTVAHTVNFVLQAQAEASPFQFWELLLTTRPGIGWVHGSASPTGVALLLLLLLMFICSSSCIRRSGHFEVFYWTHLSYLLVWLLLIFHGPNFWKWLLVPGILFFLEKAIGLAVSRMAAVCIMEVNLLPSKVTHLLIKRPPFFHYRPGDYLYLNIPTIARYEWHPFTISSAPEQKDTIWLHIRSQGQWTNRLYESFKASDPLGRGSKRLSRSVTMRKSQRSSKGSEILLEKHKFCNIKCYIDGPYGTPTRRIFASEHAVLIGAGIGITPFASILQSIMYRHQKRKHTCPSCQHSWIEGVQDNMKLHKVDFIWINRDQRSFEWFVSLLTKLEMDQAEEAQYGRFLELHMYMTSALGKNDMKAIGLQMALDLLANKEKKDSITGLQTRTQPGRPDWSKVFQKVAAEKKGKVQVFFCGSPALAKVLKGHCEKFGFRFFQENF

Sequence of NADPH oxidase 2 (Homo sapiens) (P04839 whole entry, looked up): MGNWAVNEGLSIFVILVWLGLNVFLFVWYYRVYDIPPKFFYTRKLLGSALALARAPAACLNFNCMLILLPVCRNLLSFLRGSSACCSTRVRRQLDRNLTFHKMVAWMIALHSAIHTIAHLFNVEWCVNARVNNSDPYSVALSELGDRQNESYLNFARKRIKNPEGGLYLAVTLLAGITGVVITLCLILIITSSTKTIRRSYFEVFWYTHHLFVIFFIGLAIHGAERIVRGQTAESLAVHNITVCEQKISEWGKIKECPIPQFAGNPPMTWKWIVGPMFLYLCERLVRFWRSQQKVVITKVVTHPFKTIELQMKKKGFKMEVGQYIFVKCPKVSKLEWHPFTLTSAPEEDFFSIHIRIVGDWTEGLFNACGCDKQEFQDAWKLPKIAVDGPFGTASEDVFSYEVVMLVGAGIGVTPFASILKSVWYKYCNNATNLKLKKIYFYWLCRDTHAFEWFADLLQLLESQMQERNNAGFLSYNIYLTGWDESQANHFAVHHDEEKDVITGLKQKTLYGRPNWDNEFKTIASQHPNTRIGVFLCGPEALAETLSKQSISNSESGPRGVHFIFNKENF
Sequence of NADPH oxidase 4 (Homo sapiens) (Q9NPH5 whole entry, looked up): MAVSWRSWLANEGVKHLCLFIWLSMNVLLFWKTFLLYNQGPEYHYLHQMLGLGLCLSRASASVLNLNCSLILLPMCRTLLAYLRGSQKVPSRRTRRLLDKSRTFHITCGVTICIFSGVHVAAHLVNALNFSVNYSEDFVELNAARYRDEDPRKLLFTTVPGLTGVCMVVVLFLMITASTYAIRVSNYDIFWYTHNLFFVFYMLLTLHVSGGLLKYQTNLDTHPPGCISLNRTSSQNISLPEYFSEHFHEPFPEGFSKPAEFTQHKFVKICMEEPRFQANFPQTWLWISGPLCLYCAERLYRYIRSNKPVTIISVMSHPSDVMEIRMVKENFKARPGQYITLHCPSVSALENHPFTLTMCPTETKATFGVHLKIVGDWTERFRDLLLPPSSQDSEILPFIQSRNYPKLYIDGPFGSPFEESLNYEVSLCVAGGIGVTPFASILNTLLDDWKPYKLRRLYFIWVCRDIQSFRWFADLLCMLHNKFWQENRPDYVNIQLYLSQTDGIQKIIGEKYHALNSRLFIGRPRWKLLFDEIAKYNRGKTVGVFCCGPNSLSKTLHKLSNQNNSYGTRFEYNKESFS
Sequence of Torsin-1A (Homo sapiens) (O14656 whole entry, looked up): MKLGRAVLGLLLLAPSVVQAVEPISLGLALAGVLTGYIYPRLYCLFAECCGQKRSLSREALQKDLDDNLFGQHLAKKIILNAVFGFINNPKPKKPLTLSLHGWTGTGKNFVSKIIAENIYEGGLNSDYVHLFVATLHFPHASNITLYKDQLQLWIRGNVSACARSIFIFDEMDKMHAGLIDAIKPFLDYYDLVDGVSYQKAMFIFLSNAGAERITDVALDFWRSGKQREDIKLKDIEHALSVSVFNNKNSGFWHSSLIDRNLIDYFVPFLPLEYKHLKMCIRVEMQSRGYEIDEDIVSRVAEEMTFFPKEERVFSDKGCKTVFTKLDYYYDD
Sequence of Streptavidin (Streptomyces avidinii) (P22629 whole entry, looked up): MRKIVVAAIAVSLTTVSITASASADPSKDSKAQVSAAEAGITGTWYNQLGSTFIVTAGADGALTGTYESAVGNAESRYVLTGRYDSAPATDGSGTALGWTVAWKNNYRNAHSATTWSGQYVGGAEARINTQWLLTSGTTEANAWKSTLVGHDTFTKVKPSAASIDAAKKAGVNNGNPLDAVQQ

| Structure (SMILES) | composite z-score [1] | z-score [2] | z-score [3] | z-score [4] | z-score [5] | composite z-score [6] | composite z-score [7] | composite z-score [8] | composite z-score [9] | composite z-score [10] | z-score [11] | composite z-score [12] | z-score [13] | z-score [14] | z-score [15] | z-score [16] | z-score [17] | z-score [18] | z-score [19] | z-score [20] |
| --- | --- | --- | --- | --- | --- | --- | --- | --- | --- | --- | --- | --- | --- | --- | --- | --- | --- | --- | --- | --- |
| CC(CCN1CCCc2nc(C)c(C)cc21)=NOC[C@@H](C)[C@H](OCc1ccccc1)C(C)C | -0.257 | -1.01 (inactive) | -0.47 (inactive) | -1.14 (inactive) | -0.186 (inactive) | -0.983 | -0.101 | -0.469 | -0.931 | 0.0185 | 0.259 (inactive) | -0.147 | 1.25 (inactive) | -1.75 (inactive) | -0.167 (inactive) | -1.84 (inactive) | 2 | -2.43 (inactive) | -1.68 (inactive) | -1.12 |
| CC(C)[C@@H](OCc1ccccc1)[C@H](C)C=NO[C@@H](C)c1cn([C@H](CO)Cc2ccccc2)nn1 | -0.0307 | -0.927 (inactive) | 0.496 (inactive) | 0.843 (inactive) | -0.0785 (inactive) | -0.0202 | -0.107 | 0.752 | 0.441 | 0.26 | 0.502 (inactive) | 0.086 | 1.82 (inactive) | -0.246 (inactive) | -0.038 (inactive) | 0.245 (inactive) | -0.78 | -1.07 (inactive) | -0.046 (inactive) | -0.543 |
| CC#CCOCCC=C1c2ccccc2[C@@H](OC)[C@@H]1C | 0.179 | 0.447 (inactive) | -0.445 (inactive) | 1.42 (inactive) | -0.146 (inactive) | -0.534 | -0.122 | 0.147 | 0.481 | 0.584 | 0.673 (inactive) | -0.0004 | 1.25 (inactive) | -0.16 (inactive) | -0.156 (inactive) | 0.0739 (inactive) | -0.161 | 0.114 (inactive) | 0.936 (inactive) | 0.696 |
| CO[C@@H](C1CCCCC1)[C@@H](C)[C@H](OCc1cccc(Br)c1)[C@@H](C)CO | -0.098 | -2.1 (inactive) | 0.115 (inactive) | 2.93 (inactive) | 0.432 (inactive) | -0.0731 | 0.0442 | -0.0604 | 0.467 | 0.458 | -0.409 (inactive) | -0.401 | 2.08 (inactive) | 1.29 (inactive) | -1.8 (inactive) | 0.957 (inactive) | -0.337 | -0.787 (inactive) | 0.0443 (inactive) | -2.45 |
| CCc1cc2c(nc1CC)CCN(CCC(C)=NOCC[C@@H]1C=C[C@H](OC(C)=O)[C@@H](COC(C)=O)O1)C2 | 0.257 | 0.0095 (inactive) | -0.0152 (inactive) | 3.88 (inactive) | 0.329 (inactive) | 1.78 | 0.127 | 2.66 | 1.66 | 1.32 | -0.842 (inactive) | 0.245 | 1.86 (inactive) | 0.724 (inactive) | 0.77 (inactive) | 0.269 (inactive) | -1.04 | -0.572 (inactive) | 0.615 (inactive) | 1.65 |
| CC(CCN1CCc2nc(-c3ccccc3)c(-c3ccccc3)cc2C1)=NO[C@H](C)c1cn([C@H](CO)Cc2ccccc2)nn1 | 0.136 | -2.39 (inactive) | -0.413 (inactive) | 0.987 (inactive) | 1.11 (inactive) | 0.545 | -0.0494 | 0.824 | 1.23 | 0.565 | -1.52 (inactive) | 0.057 | 1.6 (inactive) | 0.147 (inactive) | 1.16 (inactive) | 0.293 (inactive) | -0.746 | -4.57 (inactive) | -0.31 (inactive) | -1.75 |
| CO[C@@H]1C=CCC(=O)N[C@@H](C)C(=O)OC[C@@H](NS(=O)(=O)c2ccc(C)cc2)[C@H](C)C=CCC(=O)OC[C@H]1C | -0.0979 | -1.03 (inactive) | 0.225 (inactive) | 0.155 (inactive) | -1.23 (inactive) | -0.536 | -0.304 | 0.527 | 0.514 | 1.08 | -0.481 (inactive) | -0.141 | 0.0412 (inactive) | 0.149 (inactive) | -0.802 (inactive) | 0.109 (inactive) | -0.327 | -9.51 (active) | 0.732 (inactive) | -0.0177 |
| COC(=O)[C@H](C)NC(=O)CCC1CC(OC(=O)NCc2ccc3c(c2)OCO3)CC2(CCCC(COC(=O)NCCCN3CCCC3=O)O2)O1 (stereo not given in full) | 0.151 | -0.849 (inactive) | -0.202 (inactive) | 0.108 (inactive) | 0.833 (inactive) | 0.53 | 0.111 | 0.447 | 0.323 | 0.78 | -0.37 (inactive) | 0.0326 | -0.881 (inactive) | 0.136 (inactive) | -0.257 (inactive) | -0.169 (inactive) | 0.0031 | 1.1 (inactive) | -1.51 (inactive) | -1.74 |
| COc1ccc(COC(=O)NN=C2C[C@@H](O)[C@@H](O)[C@@H]3[C@@H]4C(=O)N(C[C@@H]5CCCO5)C(=O)[C@@H]4CC[C@H]23)cc1 | -0.109 | 0.338 (inactive) | 0.296 (inactive) | 0.159 (inactive) | -0.166 (inactive) | 0.669 | 0.0275 | -0.858 | -0.48 | -1.12 | -0.39 (inactive) | 0.544 | 3.23 (inactive) | 0.632 (inactive) | 0.398 (inactive) | 0.548 (inactive) | -0.308 | -3.46 (inactive) | 0.223 (inactive) | 0.0239 |
